# Results reported in PubChem BioAssay (EPA / NIEHS).
# Results filed as inconclusive are left out. Calls of active or inactive are those of the source. How the source made its calls: active means hit-call score of the fitted dose curve at least 0.9, where 1 is the maximum; inconclusive means response in the unintended direction; inactive means score below 0.9.
# What was measured:
# [1] = target: Luciferin 4-monooxygenase (Photinus pyralis) (UniProt P08659); assay: CCTE_Simmons_QuantiLum_inhib_2: CCTE's Firefly Luciferase Inhibition Assay, Simmons Lab (AID 2283767);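 on AC50: potency for inhibitors that lower luciferase luminescence relative to DMSO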
# Procedure, shortened: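 Luminescence loss relative to DMSO vehicle defines inhibition; detection reagent containing 150 uM D-luciferin and 147 uM dATP (final, pH 7.8) is injected immediately before each read. Enzyme is preincubated with an 8-point titration (5 nM–87.5 uM final) for 30 min at 37C.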
# [2] = ACEA_AR_agonist_AUC_viability: ACEA Biosciences xCELLigence Real-Time Cell Analysis on Androgen Receptor Agonism for Viability (AID 2283775);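 on AC50: viability read 80 hours after compound addition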
# Procedure, shortened: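 Real-time impedance tracking of 22Rv1 growth, readings every 5 min for 5 h then hourly; area-under-curve viability endpoint at 80 hours, relative to DMSO. Compounds at eight concentrations, 1:4 steps, top 100 uM, n = 2.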
# [3] = ACEA_AR_antagonist_AUC_viability: ACEA Biosciences xCELLigence Real-Time Cell Analysis on Androgen Receptor Antagonism for Viability (AID 2283776);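 further: 22Rv1 human prostate cancer cells growing on impedance electrode plates; hits lower the growth signal relative to DMSO meaning cytotoxicity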
# Procedure, shortened: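 22Rv1 prostate cells, continuous dosing up to 100 uM final (0.5% DMSO max), duplicate plates. Growth measured by impedance; AUC at 80 h, loss of signal vs DMSO.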
# [4] = ACEA_ER_AUC_viability: ACEA Biosciences xCELLigence Real-Time Cell Analysis on Estrogen Receptor Agonism for Viability (AID 2283782);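 further: continuous compound exposure with impedance area under curve over 80 h; hit means loss of impedance signal meaning reduced cell growth or viability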
# Procedure, shortened: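 T-47D; phenol red-free RPMI1640 + 10% CS-FBS; 8 conc., 1:4 serial, max 100 uM final, ≤0.5% DMSO; n = 2; continuous exposure; impedance monitored to 80 h post-dose; AUC vs DMSO.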
# Luciferin 4-monooxygenase (Photinus pyralis), sequence (P08659 whole entry, looked up): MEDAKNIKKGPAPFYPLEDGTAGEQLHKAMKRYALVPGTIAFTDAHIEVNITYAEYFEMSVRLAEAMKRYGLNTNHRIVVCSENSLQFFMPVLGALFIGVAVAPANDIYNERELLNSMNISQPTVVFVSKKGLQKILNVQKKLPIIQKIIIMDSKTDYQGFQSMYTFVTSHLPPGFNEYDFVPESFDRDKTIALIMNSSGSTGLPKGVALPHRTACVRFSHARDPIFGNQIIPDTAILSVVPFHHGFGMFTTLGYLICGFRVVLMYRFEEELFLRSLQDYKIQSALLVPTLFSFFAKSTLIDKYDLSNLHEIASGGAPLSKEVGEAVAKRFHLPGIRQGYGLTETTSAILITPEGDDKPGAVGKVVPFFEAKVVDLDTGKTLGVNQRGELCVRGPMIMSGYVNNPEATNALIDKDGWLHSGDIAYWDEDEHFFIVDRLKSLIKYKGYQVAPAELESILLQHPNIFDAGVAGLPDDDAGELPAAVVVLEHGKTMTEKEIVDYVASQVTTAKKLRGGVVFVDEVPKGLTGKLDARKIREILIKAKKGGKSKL
compound,measurement,setting,value
On1ccccc1=S,AC50,[1],9 µM (active)
same,AC50,[2],9.92 µM (active)
same,AC50,[3],50 µM (active)
same,AC50,[4],88.8 µM (active)
Cc1[nH]cnc1C[C@H]1CCc2c(C)c3ccccc3n2C1=O,outcome,[1],inactive
same,AC50,[2],44.5 µM (active)
same,AC50,[3],50.1 µM (active)
CCC(C)(C)C(=O)O[C@H]1C[C@@H](C)C=C2C=C[C@H](C)[C@H](CC[C@@H]3C[C@@H](O)CC(=O)O3)[C@H]21,outcome,[1],inactive
same,AC50,[2],29.9 µM (active)
same,AC50,[3],32.1 µM (active)
same,AC50,[4],30.5 µM (active)
C[C@](N)(Cc1ccc(O)c(O)c1)C(=O)O,AC50,[1],53.8 µM (active)
same,outcome,[4],inactive
CCCCCCCCO,outcome,[2],inactive
same,outcome,[3],inactive
same,outcome,[4],inactive
COc1ccc(-n2nc(C(F)F)cc2-c2ccc(S(C)=O)cc2)cc1 (configuration not stated),outcome,[2],inactive
same,outcome,[3],inactive
CC[C@H]1CC[C@H](NCc2cc3c(cc2OC)[C@H]2C[C@H]2C(=O)N3C)[C@H](c2ccccc2)N1,AC50,[2],17.5 µM (active)
same,AC50,[3],18.2 µM (active)
same,AC50,[4],18.5 µM (active)
CC[C@H]1OC(=O)[C@H](C)[C@@H](O[C@H]2C[C@@](C)(OC)[C@@H](O)[C@H](C)O2)[C@H](C)[C@@H](O[C@@H]2O[C@H](C)C[C@H](N(C)C)[C@H]2O)[C@](C)(O)C[C@@H](C)C(=O)[C@H](C)[C@@H](O)[C@]1(C)O,outcome,[2],inactive
CCCCC(CC)COC(=O)CCCCCCCCC(=O)OCC(CC)CCCC (configuration not stated),outcome,[2],inactive
CCOC(=O)COc1ccc2c(c1)CC(NCC(O)c1cccc(Cl)c1)CC2 (configuration not stated),AC50,[2],63.6 µM (active)
same,AC50,[3],24.1 µM (active)
same,AC50,[4],16.2 µM (active)
CC(C)CCO,outcome,[2],inactive
same,outcome,[3],inactive
Fc1ccccc1[C@@H](F)COC1CCC(Nc2ncnc3[nH]ncc23)CC1 (some centres not stated),AC50,[2],63.2 µM (active)
same,AC50,[3],50 µM (active)
O=C1CCCCCN1,outcome,[2],inactive
same,outcome,[3],inactive
CC(=O)OCCC(C)C,outcome,[2],inactive
same,outcome,[3],inactive
COC(=O)CC(=O)OC,outcome,[2],inactive
same,outcome,[3],inactive
same,outcome,[4],inactive
O=C1OC(=O)C2C3C=CC(C3)C12 (configuration not stated),outcome,[2],inactive
same,outcome,[3],inactive
CC(=O)c1ccc2c(c1)[C@H](NC(=O)c1ccc(F)cc1)[C@@H](O)C(C)(C)O2,outcome,[2],inactive
same,outcome,[3],inactive
CC(O)CN(CCN(CC(C)O)CC(C)O)CC(C)O (configuration not stated),outcome,[2],inactive
same,outcome,[3],inactive
CN(C)c1ccc(N=NS(=O)(=O)O)cc1,outcome,[1],inactive
same,outcome,[4],inactive
COc1ccc(/C=C/S(=O)(=O)NC(=O)c2ccc(C)cc2Cl)cc1,AC50,[2],16.3 µM (active)
same,AC50,[3],22.7 µM (active)
CCN(C(=O)c1cc(C)cc(OC[C@H](C)Nc2ccncc2)c1)C(C)C,AC50,[2],33.8 µM (active)
same,AC50,[3],11.2 µM (active)
O=C(NS(=O)(=O)/C=C/c1ccccc1)c1ccc(F)cc1Cl,AC50,[2],5.76 µM (active)
same,AC50,[3],13.1 µM (active)
CC(C)CC(C)(O)C#CC(C)(O)CC(C)C (configuration not stated),outcome,[2],inactive
same,outcome,[3],inactive
CC(C)=CCC/C(C)=C/CO,AC50,[2],33 µM (active)
same,AC50,[3],25.6 µM (active)
CNCc1ccc(NC(=O)c2c[nH]c3c2C(=O)CCC3)cc1,AC50,[2],50 µM (active)
same,AC50,[3],67 µM (active)
CCOCCOCCOCCO,outcome,[2],inactive
same,outcome,[3],inactive
O=C(O)CC(O)C(=O)O (configuration not stated),outcome,[2],inactive
same,outcome,[3],inactive
CC1=CC(=O)CC(C)(C)C1,outcome,[2],inactive
same,outcome,[3],inactive
Cc1c(-c2cccnc2)c2ccccc2n1CCCCC(=O)O,AC50,[2],24.1 µM (active)
same,AC50,[3],22.8 µM (active)
same,AC50,[4],17.3 µM (active)
CC1(C)C(=O)N(Br)C(=O)N1Br,outcome,[2],inactive
same,outcome,[3],inactive
CCOC(=O)c1ccc(C2CCC(NC[C@H](O)COc3ccc(O)c(NS(C)(=O)=O)c3)CC2)cc1 (some centres not stated),outcome,[1],inactive
same,AC50,[3],24.4 µM (active)
same,AC50,[4],5.31 µM (active)
COc1ccc2sc(C(=O)Nc3nnn[nH]3)c(OC(C)C)c2c1,AC50,[2],9.32 µM (active)
same,AC50,[3],12.9 µM (active)
same,AC50,[4],9.87 µM (active)
COc1cccc(-c2ccc(/C=C\CN3CCCCCC3)cc2Cl)c1,AC50,[2],62.7 µM (active)
same,AC50,[3],45.2 µM (active)
same,AC50,[4],56.3 µM (active)
Cc1ccc(S(=O)(=O)O)cc1C,outcome,[2],inactive
same,outcome,[3],inactive
same,outcome,[4],inactive
Cn1c(=O)c2c(ncn2C)n(C)c1=O,outcome,[2],inactive
same,outcome,[3],inactive
same,outcome,[4],inactive
C1N2CN3CN1CN(C2)C3,outcome,[2],inactive
same,outcome,[3],inactive
same,outcome,[4],inactive
CCOC(=O)CC(CC(=O)OCC)(OC(C)=O)C(=O)OCC,outcome,[3],inactive
COCCOc1cc2cc(C(=O)NC3CCN(C(C)C)CC3)n(CC(=O)Nc3ccc(Cl)cn3)c2cn1,AC50,[2],40.9 µM (active)
same,AC50,[3],45 µM (active)
same,outcome,[4],inactive
O=C(O)c1cccc(Oc2ccccc2)c1,outcome,[3],inactive
same,outcome,[4],inactive
CCCCC(CC)COC(=O)c1ccc(C(=O)OCC(CC)CCCC)cc1 (configuration not stated),outcome,[3],inactive
same,AC50,[4],80 µM (active)
CCCC(=O)OCC,outcome,[3],inactive
same,outcome,[4],inactive
C=CC(=C)CCC=C(C)C,outcome,[2],inactive
same,outcome,[3],inactive
same,outcome,[4],inactive
CC(C)CCCCCCOC(=O)c1ccc(C(=O)OCCCCCCC(C)C)c(C(=O)OCCCCCCC(C)C)c1,outcome,[3],inactive
CNS(=O)(=O)c1cc(C(=O)N2CCC(CCN3C4CCC3CC(n3c(C)nc5ccccc53)C4)(c3cccc(F)c3)CC2)c(Cl)cc1F (configuration not stated),AC50,[4],19.2 µM (active)
Cc1ccc(O)cc1,outcome,[2],inactive
same,outcome,[3],inactive
same,outcome,[4],inactive
CCOCCO,outcome,[2],inactive
same,outcome,[3],inactive
same,outcome,[4],inactive
CCCCCCCCCCCCCCCO,AC50,[2],78.9 µM (active)
same,AC50,[3],89.4 µM (active)
same,outcome,[4],inactive
C1=CCCC=CCCC=CCC1,outcome,[2],inactive
same,outcome,[3],inactive
same,outcome,[4],inactive
O=C(O)c1cc(N=Nc2ccc(S(=O)(=O)Nc3ccccn3)cc2)ccc1O,outcome,[3],inactive
Cn1c(=O)cc(Oc2ccc(F)cc2F)c2cnc(NCC(C)(C)O)nc21,outcome,[3],inactive
COC(=O)c1c(Cl)c(Cl)c(C(=O)OC)c(Cl)c1Cl,outcome,[2],inactive
same,AC50,[3],50 µM (active)
same,outcome,[4],inactive
COCCOCCOCCOC,AC50,[3],24.2 µM (active)
Cc1ccc(C)c(O)c1,outcome,[2],inactive
same,outcome,[3],inactive
same,outcome,[4],inactive
Clc1nc(Cl)c(Cl)c(Cl)c1Cl,outcome,[2],inactive
same,AC50,[3],50 µM (active)
same,AC50,[4],92 µM (active)
CCc1cc(SCc2sc(-c3ccc(C(F)(F)F)cc3)nc2CN2CCN(c3ccc(OC)cc3)CC2)ccc1OCC(=O)O,AC50,[4],34.5 µM (active)
CC(C)CCCCCCCOC(=O)CCCCC(=O)OCCCCCCCC(C)C,outcome,[2],inactive
same,outcome,[3],inactive
same,outcome,[4],inactive
O=c1[nH]c2ccc(S(=O)CCN3CCC(Cc4ccc(F)cc4)CC3)cc2o1 (configuration not stated),outcome,[2],inactive
same,outcome,[3],inactive
same,outcome,[4],inactive
CC(=O)OC[C@H]1O[C@@](COC(C)=O)(O[C@H]2O[C@H](COC(C)=O)[C@@H](OC(C)=O)[C@H](OC(C)=O)[C@H]2OC(C)=O)[C@@H](OC(C)=O)[C@@H]1OC(C)=O,outcome,[3],inactive
Nc1cccc(N)c1,outcome,[3],inactive
O=C1CCC(N2C(=O)c3ccccc3C2=O)C(=O)N1 (configuration not stated),outcome,[2],inactive
same,outcome,[3],inactive
same,outcome,[4],inactive
